Molecules are shown by their SMILES. Screen size: about 53,000 compounds; about 900 (1.7%) showed an effect of 50% or more. The sample as a whole holds a higher share of strong results than the screen did.

The assay has as its system Mycobacterium tuberculosis. Nature of the assay: Cornell - Phenotypic assay to identify agents that inhibit growth of Mycobacterium tuberculosis. It is filed as functional. On the set-up: scale not given: direction of the effect not stated beside the values. The settings on record: 10 mM as filed; unlikely as a test dose.
On to `Cc1ccc(N2N=C(C(=O)NCC3CC3)S(=O)(=O)c3cccnc32)cc1`, for which the “Percent Effect” value is given as 11.26%.

For the compound `CCc1cccc(NC(=O)CNc2ccccc2OCCC(=O)OC)c1`, the “Percent Effect” value worked out at 45.3%. As for `CCn1nccc1CN(C)c1[nH]cnc2nc(C)nc1-2`, the “Percent Effect” value was 1.62%. As to `c1cc(-c2c[nH]nc2C2CCCCC2)nc(N2CCCCCC2)n1`, the “Percent Effect” value worked out at 77.63%. For `Cc1nn(C)c(Oc2ccccc2)c1CNC1CCCCNC1=O` (stereo not drawn) the value was -7.334%.

Turning to `CCOCC(=O)Nc1ccc(N2CCSCC2)cc1C`, the “Percent Effect” value amounted to 35.44%. For `COc1ccc(SCC2CNc3nc4ccccc4c(=O)n32)cc1` (stereo not drawn) the value was 44.86%.

Consider `CCNC(=O)NCc1ccc(-n2ccc(C(F)(F)F)n2)cc1`, for which the “Percent Effect” value was 21.88%. For `CC(C)Nc1nc(N2CCCC2)nc2c1CN(c1ncc(F)cn1)CC2` the value was 82.11%; for `CCCn1c(C)c(CC(=O)N[C@H](C)C(=O)OC)c2c1CC(C)(C)CC2=O`, 46.36%; for `CCc1cn[nH]c1C1CCN(c2cc(C)c3cccc(OC)c3n2)CC1`, 57.17%. For `CN(Cc1cncnc1)[C@@H]1CN(C(=O)C2CC2)[C@@H]2CCCO[C@H]12.O=C(O)C(F)(F)F` the value was 10.43%. For `Cc1cccc(-c2noc(C)c2C(=O)NC2CCCOC2)c1.O=C(O)CC(O)(CC(=O)O)C(=O)O` (stereo not drawn), the “Percent Effect” value is listed as 20.12%. In the case of `COCCC1(CNC(=O)Nc2ccc(-n3cccn3)cc2)CCC1`, the “Percent Effect” value was 21.41%. With `O=C(NCC1CCCO1)c1cc(-c2ccc3c(c2)CCO3)n[nH]1` (stereo not drawn), the “Percent Effect” value is reported as -17.9%. The figure for `CN1CCCC(c2cccc(CCC(N)=O)n2)C1` (stereo not drawn) is -6.826%. The figure for `O=C(O)[C@@H]1CN(C(=O)CCCc2ccc(F)cc2)C[C@H]1C1CC1` is -11.2%; for `Clc1ccc(OCCc2cc(C3CCN(c4ncccn4)C3)n[nH]2)cc1` (stereo not drawn) it is 81.19%. For `COc1cccc(CN2CCCCCC2c2cccc(F)c2)c1O` (stereo not drawn) the value was 45.8%. Take `CCCNC(=O)Nc1ccc2c(c1)N(S(=O)(=O)CC)CC2`: the “Percent Effect” value is given as 11.66%. For `COC1CCN(C(=O)Cn2ccc3ccccc32)CC1`, the “Percent Effect” value was found to be 2.586%. For `N#Cc1ncn(CCS(=O)(=O)c2ccc(Cl)cc2)n1` the value was -29.79%; for `Cc1noc(Cl)c1CC(=O)N1CCCC1Cn1cccn1` (stereo not drawn), 17.08%. For the compound `CC(OCC1CC1)C(=O)Nc1nccn1Cc1ccccc1` (stereo not drawn), the “Percent Effect” value was 51.13%. For `O=C(NCC(O)c1ccsc1)Nc1cccs1` (stereo not drawn) the value was 98.83%. For `CN(Cc1nnc(C2CC2)n1C)C1CCN(Cc2ccc(F)cc2)C1` (stereo not drawn) the value was 10.51%. For `CCc1c(C)sc(NC(=O)CN2CCOCC2)c1C(=O)OC` the value was 13.88%; for `CC(C)C(NC(=O)c1nc(N2CCOCC2)ncc1Cl)c1cccs1` (stereo not drawn), 19.79%; for `CCn1cc(CN2CCCN(C(=O)CCc3ccccc3)CC2)cn1`, -0.8409%. Take `Cc1nnc(C(C)N2CCCN(Cc3ccc(F)cc3)CC2)o1` (stereo not drawn): the “Percent Effect” value is recorded as 8.155%. For `Clc1cccc(-c2cccc(N3CCC(NC4CCOCC4)CC3)c2)c1` the value was 72.63%; for `c1cnc(N2CCC(c3csc(Nc4cnccn4)n3)CC2)nc1`, 78.58%. The figure for `CC(C)(C)c1noc(CN2CCCc3cc(OC(F)(F)F)ccc32)n1` is 12.22%; for `CC(C)C1SCC(=O)Nc2c1cnn2C(C)C` (stereo not drawn) it is 18.65%; for `CC(=O)N1CC(C(=O)NCCc2ncc(C)s2)C1` it is 6.986%. The figure for `CC(=O)N1CCO[C@@H]2CN(S(=O)(=O)c3ccc(C)cc3)CC[C@@H]2C1` is -25.36%; for `O=S(=O)(c1ccccc1Br)N1CCC2(CC1)OCCS2` it is 54.27%.

For `O=c1[nH]c(CN2CCN(CC(F)(F)F)CC2)nc2ccccc12`, the “Percent Effect” value came to 9.356%. For `COc1cccc(N2CCN(Cc3cc(C)cc(F)c3)CC2=O)c1` the value was 45.53%; for `CNC(=O)CS(=O)(=O)NC1CCC(C)CC1` (stereo not drawn), -17.27%. Consider `O=C1CC(c2ccccc2)c2sc(C(=O)O)c(-c3ccccc3)c2N1` (stereo not drawn), for which the “Percent Effect” value is 17.04%. For the compound `CCc1cc(=O)n(CC(=O)N2CCCC2)c(-c2ccc(F)cc2)n1`, the “Percent Effect” value was found to be 28.21%. For `Cc1nc2ccccn2c1CC(=O)N[C@@H]1CC[C@@H](N2CCCC2)[C@@H]1O` the value was 13.48%; for `Cc1cnn(CCNCc2nnc(C3CC3)o2)c1`, -12.52%; for `Cc1cn([C@@H]2CC3(CCNCC3)OC[C@@]2(C)O)c(=O)[nH]c1=O`, 56.73%. With `NC(=O)C1CCCN(Cc2ccc(C(=O)Nc3cnns3)cc2)C1` (stereo not drawn), the “Percent Effect” value is 2.81%. With `CCCNC(=O)CNC(=O)c1scnc1C`, the “Percent Effect” value is given as -19.92%. For `FC(F)(F)c1cc(C2CCCN(c3cnccn3)C2)n2ccnc2n1` (stereo not drawn) the value was 5.193%; for `CN(C)C(=O)CN1C(=O)CCC12CCN(Cc1ccc(F)cc1)CC2.O=C(O)C(F)(F)F`, 13.62%. Take `CCN1C(=O)CC[C@@H]2N(C(=O)CCn3nccc3C)CCCC[C@@]21C`: the “Percent Effect” value is 10.33%.

In the case of `CCc1ccc(C(=O)NCCNc2ncccn2)cc1`, the “Percent Effect” value was -25.5%.

Consider `Cc1nn(CCCNC(=O)C2CCN(S(C)(=O)=O)CC2)c(Cl)c1Cl`, for which the “Percent Effect” value is recorded as 51.75%. `CN(C)c1ncc(CN2CCCC(Nc3ccc4c(c3)OCCO4)C2)s1` (stereo not drawn): the “Percent Effect” value was 37%.

Turning to `Cl.c1csc(-c2noc(C3CCCNC3)n2)c1` (stereo not drawn), the “Percent Effect” value is 9.745%. Consider `Cc1cccc(NC(=O)C2CC(=O)n3cnnc3S2)c1` (stereo not drawn), for which the “Percent Effect” value amounted to 107.8%. The figure for `CC(C)c1cc(N2CCC(N)CC2)n2nccc2n1` is 24.37%; for `Cc1ncccc1-c1cc2cccnc2n1CCCNC(=O)C1CC1.Cl` it is 15.61%.

On to `COc1ccccc1CN(CCCn1ccnc1)CC1CCOC1.O=C(O)CC(O)(CC(=O)O)C(=O)O` (stereo not drawn), for which the “Percent Effect” value stood at 1.044%. The figure for `Cc1c(C(=O)N2CCN(c3ccccn3)CC2)n(C)c2ccc(Cl)cc12` is 56.67%; for `Cc1ccc(C(=O)N2CCSCC2)cc1NC(=O)NCCO` it is 4.458%; for `O=C1[C@H]2CCCC[C@H]2C(=O)N1c1cnn(Cc2cccc(F)c2)c1` it is 24.19%. The figure for `CCC1CCCCCN1C(=O)c1cc(C#N)c(SC)[nH]c1=O` (stereo not drawn) is -5.356%; for `O=C(COc1coc(CN2CCCCC2)cc1=O)c1ccccc1` it is -5.787%; for `CC(C)n1ccc2c(NC(=O)c3n[nH]c4c3CCC4)cccc21` it is 48.39%. The figure for `CCn1nc(C)c2nc(C)nc(NCCc3ccccc3)c21` is 18.42%; for `Oc1ccc(N(CCc2ccccc2)CCn2cncn2)cc1` it is 107%; for `O=C(NCC1CCCO1)Nc1nnc(C(F)(F)F)s1` (stereo not drawn) it is 1.87%. As for `COc1ccncc1NCc1cscn1`, the “Percent Effect” value was found to be 26.83%. Take `CC(C)c1ccc(CN2CCN(C(=O)c3cc(C4CC4)[nH]n3)CC2)cc1`: the “Percent Effect” value is -22.19%. On to `Cn1c(NCc2ccc(C(N)=O)cc2)nc2cc(Cl)ccc21`, for which the “Percent Effect” value is 60.39%. Turning to `COc1cccc(-c2noc3c2CN(c2nc(C)ncc2C)CC3)c1`, the “Percent Effect” value is on record as 77.03%. The figure for `c1ccc2oc(CN3CCCCC3Cn3cncn3)nc2c1` (stereo not drawn) is 10.3%; for `CC(C)NC(=O)C(C)NC(=O)N1CCN(c2ccc(Cl)cc2)CC1` (stereo not drawn) it is -27.07%.

The record behind these values is ChEMBL document CHEMBL3988442, “University of Dundee, Small-Polar-MMV Screening Library” (2021).
